Screening results deposited in PubChem BioAssay by National Center for Advancing Translational Sciences (NCATS).
The list is not random: actives were taken first. Their share in the collection is about 12%.
G9a inh: blocks human histone lysine methyltransferase G9a; Q96KQ7; G9a H3K9 monomethylation, AlphaScreen, 2 h; Potency, µM (doses to about 102 µM), for the others: top-dose activity, negative = inhibition, most hits filed as inhibitors; hit rate 8.8% among 350,000; AID 504332; further: on the % scale 0 is the no-effect control and ±100 the full control effect; nearly all actives have a fitted effect of over 75% in size
Target sequence (Q96KQ7 913-1193 limits assumed): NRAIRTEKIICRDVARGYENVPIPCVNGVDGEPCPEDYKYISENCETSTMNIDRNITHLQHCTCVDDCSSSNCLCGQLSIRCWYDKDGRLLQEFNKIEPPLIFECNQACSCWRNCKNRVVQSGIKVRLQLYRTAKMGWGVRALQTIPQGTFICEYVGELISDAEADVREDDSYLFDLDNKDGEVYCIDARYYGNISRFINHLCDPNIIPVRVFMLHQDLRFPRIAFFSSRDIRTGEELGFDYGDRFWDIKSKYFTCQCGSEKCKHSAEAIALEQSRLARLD
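Readings reflect AlphaScreen signal from monomethyl-H3K9 antibody detection. HMT at 20 nM; substrate b-H3K9 500 nM; cofactor SAM 20 uM; 2 h RT reaction; compounds tested as titrations in qHTS with 15 min preincubation.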
PLK1 PBD inh: inhibitors of human PLK1 polo-box domain binding; Potency, µM, inactives show max response, negative = inhibition, actives largely listed as inhibitors; Plk1 PBD binding of FITC phosphopeptide, fluorescence polarization; P53350; hit rate 2.8% among 360,000; further: series mostly up to about 57 µM; on the % scale 0 is the no-effect control and ±100 the full control effect; nearly all actives have a fitted effect of over 65% in size
HP1b chromo inh: blocks HP1-beta chromodomain binding to methylated histone tails; hit rate 0.56% among 390,000; Potency, µM (doses to about 114 µM), inactives show at the highest dose activity change, negative = inhibition, hits mostly inhibitors; AID 540317; AlphaScreen HP1-beta / biotin-H3K9me3 peptide binding; further: nearly all actives have a fitted effect of over 70% in size
Target sequence (P83916 whole entry, looked up): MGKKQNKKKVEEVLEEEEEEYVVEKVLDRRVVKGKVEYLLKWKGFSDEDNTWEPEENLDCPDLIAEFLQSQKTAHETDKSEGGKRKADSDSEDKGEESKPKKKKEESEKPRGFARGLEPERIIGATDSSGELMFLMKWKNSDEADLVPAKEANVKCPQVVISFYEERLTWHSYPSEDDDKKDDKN
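HP1-beta protein (50 nM final) preincubated 30 min at room temperature with biotinylated H3(1-18)K9me3 peptide (50 nM) in PBS pH 7.4, 0.01% Tween-20, then compound added for 30 min. AlphaScreen streptavidin donor/nickel chelate acceptor beads (10 ug/mL final), 30 min dark, luminescence read.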
Sfp inh: Sfp phosphopantetheinyl transferase inhibition; Q9F4F7; Biochemical Sfp PPTase activity, qHTS; Potency, µM, without a hit: largest response in the series, negative = inhibition, most hits filed as inhibitors; hit rate 3.5% among 310,000;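 further: the enzyme is Sfp with the accession as filed and its product quenches rhodamine fluorescence; 0% = enzyme reaction without inhibitor and -100% = no enzyme wells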
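After 15 min at room temperature with compound, 15 nM Sfp received 5 uM rhodamine-CoA plus 12.5 uM BHQ-2-ybbR (50 mM Hepes pH 7.6, 10 mM MgCl2). Rate came from the fluorescence difference over 30 min, ex 525/em 598 nm.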
BAZ2B block: BAZ2B (human) inhibition | hit rate 4.4% among 360,000 | Q9UIF8 | Potency, µM (titrated, usually from 114 µM), for inactives: at the top dose activity change, negative = inhibition, most hits filed as inhibitors | AlphaScreen BAZ2B-H3K14Ac peptide displacement; further: on the % scale 0 is the no-effect control and ±100 the full control effect; nearly all actives have a fitted effect of over 60% in size
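BAZ2B 50 nM plus b-H3(5-23)K14Ac 50 nM, PBS pH 7.4/0.01% Tween-20, 30 min RT; compound added (max 110 uM), 30 min RT; streptavidin donor/Ni-chelate acceptor beads 10 ug/mL final, 20 min dark; AlphaScreen read.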
JMJD2A Tudor: JMJD2A Tudor domain (human) inhibition | O75164 | AlphaScreen JMJD2A-Tudor / H3K4me3 peptide binding | Potency, µM (top dose mostly 114 µM), inactives show top-dose activity change, negative = inhibition, hits mostly inhibitors | hit rate 4.4% among 390,000 | AID 504339; further: on the % scale 0 is the no-effect control and ±100 the full control effect; nearly all actives have a fitted effect of over 50% in size
Numbers without * were called inactive; u = inconclusive; x = no result shown; ! = repeats disagree; [ ] = another dose, or the depositor's remark. The call rests on the fitted dose curve; in most records, active means well fitted curve in the direction sought with a large enough effect; inconclusive means small, poorly fitted or top-dose-only effect, or another doubt; inactive means no such curve, though single readings can be large; an effect the other way counts as inactive or inconclusive. Potency means the concentration at half of the fitted maximal effect.

SMILES	G9a inh	PLK1 PBD inh	HP1b chromo inh	Sfp inh	BAZ2B block	JMJD2A Tudor
CC(C)(c1ccccc1)c1ccc(OCCn2cnc3ccccc3c2=O)cc1	12%[12.7 µM]	1%	73%	-7%	-3%	-3%
CN(C)c1ccc(N=Nc2ccccc2C(=O)OCC(=O)N(C)c2ccccc2)cc1	8.9µM*	1%	u	u	10µM*	13µM*
Nc1nc(-c2ccc(Cl)c(Cl)c2)c(-c2ccncc2)s1	x	x	x	22µM*	x	x
O=C(Cn1ncc2c3ccccc3n(Cc3cccc(Cl)c3)c2c1=O)NCCC1=CCCCC1	5%[59 µM]	x	13%	x	-24%	-27%
CC(=O)Nc1ccc(-c2nnc(SCC(=O)Nc3ccc4c(c3)oc3ccccc34)n2C)cc1	32%[0.501 µM]	-3%	44%	-3%	1%[57.1 µM]	100µM*
O=C(NC(=S)N1CCCc2ccccc21)c1ccco1	45µM*	-28%	19%	u	u	-22%
COC(=O)c1ccc(C(=O)OC)c(NC(=O)CSCC(=O)O)c1	x	0%	27%	6%	1%	1%
CCNc1ncc2nc(-c3ccc(OC)cc3)c(=O)n(CCc3ccccc3)c2n1	23%[0.501 µM]	x	x	29%	x	x
C/C=C1\COC(C(=O)NCCN2CCOCC2)(C(F)(F)F)C=C1C=C(C)C (stereo not drawn)	x	x	41%	-5%	x	-19%
CC1C=CCC2C(=O)N(c3cccc(C(=O)NCCc4ccccc4)c3)C(=O)C12 (stereo not drawn)	u	-20%	26%	6%	-21%	-20%
CC1(C)N(O)CC(c2cccs2)=[N+]1[O-]	-36%[12.7 µM]	-6%	-23%	7%	50µM*	28µM*
COc1cccc(CNCc2ccc(SC)cc2)c1OC	22µM*	1%	u	-18%	u	13µM*
Cc1ccc(S(=O)(=O)N2CCCNCC2)cc1	u	-2%	25%	-6%	1%	-3%
COc1cc(OC)c(OC)cc1CN1CCN(c2ccc(F)cc2)CC1	28µM*	0%	u	0%	50µM*	45µM*
CCCCN(NC(C)=O)c1nc(Cl)nc(NC(C)C)n1	50µM*	-2%	17%	15%	0%	-9%
CCN1CCN(c2ccc(S(=O)(=O)N3CCCCC3)cc2NC(=O)COc2ccc(F)cc2Cl)CC1	u	3%	-9%	u	u	u
CCc1ccc(-c2cc(C)no2)cc1S(=O)(=O)NCc1ccc(OC)cc1	8%[59 µM]	x	44%	x	6%	13%
COC(=O)c1cc(C(=O)OCC(=O)NCc2cccs2)cc([N+](=O)[O-])c1	12%[12.7 µM]	-9%	22%	x	11%	-21%
COC(=O)c1ccccc1NC(=O)COC(=O)/C=C/c1ccco1	50µM*	-3%	12%	3%	u	-13%
Cc1ccc(C(=O)Nc2ccc(C(=O)N/N=C/c3ccccn3)cc2)cc1	-46%	2%	59%	5%	20%	-14%
CSCC[C@H](NC(=O)[C@H](CC(C)C)NC(=O)CCNC(=O)[C@@H](NC(=O)[C@H](Cc1ccccc1)NC(=O)[C@H](CO)NC(=O)[C@@H](N)CC(=O)O)C(C)C)C(N)=O	x	x	x	3%	x	x
O=C1ON=C(c2ccccc2[N+](=O)[O-])/C1=C/c1cccc([N+](=O)[O-])c1O	1µM*	u	30%	x	-2%	u
CN(C)S(=O)(=O)c1cccc(-c2nn(-c3ccccc3)cc2/C=C2\SC(=S)NC2=O)c1	40µM*	21µM*	u	u	32µM*	40µM*
CCN(C(=O)COc1cccc2cccnc12)C1CCS(=O)(=O)C1 (stereo not drawn)	u	0%	-12%	-26%	50µM*	-28%
CCN(CC)CCNc1ccc(C)c2sc3ccc(O)cc3c(=O)c12	x	8%	u	x	x	22µM*
SMILES	G9a inh	PLK1 PBD inh	HP1b chromo inh	Sfp inh	BAZ2B block	JMJD2A Tudor
CC(CN1CCN(C)CC1)OC(=O)c1ccccc1Cl (stereo not drawn)	50µM*	u	26%	-8%	u	79µM*
O=C1NC(=O)/C(=C\c2ccc(N3CCOCC3)o2)N1	25µM*	11%	15%	18µM*	7%	-7%
O=C(CCc1ccc(Oc2cc([N+](=O)[O-])cc([N+](=O)[O-])c2)cc1)N1CCCCC1	u	-6%	-58%	14µM*	25µM*	56µM*
CCC(=O)OCOc1ccc(/C=C2/CCC(CN(C)C)C2=O)cc1 (stereo not drawn)	x	4.7µM*	u	x	x	89µM*
COc1ccc(OC)c(NC(=O)CCNS(=O)(=O)c2cccc3nsnc23)c1	-6%	-9%	17%	18%	-1%	-13%
CC1=CC(c2ccccc2)n2nc(N3C(=O)CCC3=O)nc2N1 (stereo not drawn)	20µM*	-3%	35%	-8%	u	79µM*
C=CCNCCCOc1ccc(C(C)(C)c2ccccc2)cc1	10µM*	-7%	u	-65%	40µM*	1.6µM*
CCCCC1Cc2[nH]c(=S)[nH]c(=O)c2C(C(C)C)O1 (stereo not drawn)	x	-15%	x	x	x	x
O=[N+]([O-])c1ccc(N2CCN(CC3CCCCC3)CC2)cc1	-10%[0.501 µM]	-3%	u	-25%	56µM*	18µM*
COc1ccc(CCNC(=O)c2cc3c(=O)n(C)c4ccccc4c3s2)cc1OC	4%[59 µM]	x	29%	x	x	-12%
O=C(NCc1ccncc1)C1CCN(S(=O)(=O)c2ccc(Cl)c(C(F)(F)F)c2)CC1	-14%	-5%	16%	x	8%	-14%
N#Cc1c(Cl)c(Cl)c2nnc(-c3ccc(Br)cc3)n2c1Cl	13µM*	x	x	3%	56µM*	x
COc1ccc([N+](=O)[O-])c(O)c1C(C)=O	x	-19%	23%	x	x	-1%
CCc1ccc(NC(=O)CN(CC(=O)Nc2ccc(CC)cc2)CC(C)O)cc1 (stereo not drawn)	-27%[2.33 µM]	27µM*	1%	13%	-18%	u
COc1cc2c(cc1OC)C(c1ccco1)CC(=O)N2 (stereo not drawn)	u	6%	16%	8%	1%	-26%
O=C(NCc1ccccn1)Nc1ccc2c(c1)OCO2	-30%[59 µM]	-3%	14%	79µM*	4%	14%
CCC(Sc1ccccn1)C(=O)Nc1cccc([N+](=O)[O-])c1 (stereo not drawn)	x	21µM*	13%	56µM*	-12%	-15%
CCNc1nc(NCC)n2c(SCc3nc4ccccc4c(=O)[nH]3)nnc2n1	2%[12.7 µM]	-7%	25%	14%	-4%	-7%
CC(=O)NCCOc1cccc(OCCNC(C)=O)c1	11%[59 µM]	-1%	35%	18%	7%	-14%
